# Test results: PubChem BioAssay (NCATS)
# Records with an inconclusive call do not appear. Activity calls are given as the source filed them. Calls come from the whole dose curve; as a rule, active = well fitted cell-killing curve with a large enough effect; inconclusive = small, poorly fitted or top-dose-only effect, or effect the other way; inactive = no such curve, though single readings can be large or run the other way.
# Assay: Quantitative High-Throughput drug screen in 47 multiple myeloma cell lines against the NCATS MIPE library collection: U266_ATCC cell viability assay (AID 1919864); note: nearly all actives have a fitted effect of over 35% in size
# Details: U266 myeloma viability, CellTiter-Glo ATP luminescence, 48 h; series mostly up to 45.8 µM
# Description: PI: Beverly A. Mock Ph.D.
# Laboratory of Cancer Biology and Genetics,
# Center for Cancer Research, National Cancer Institute,
# National Institute of Health, Bethesda, Maryland
# Drug resistance and disease progression are common in multiple myeloma (MM) patients, underscoring the need for new therapeutic combinations. […] We hypothesized that effective combinations would reduce MYC expression and enhance p16 activity. […] These preclinical data identify potentially useful drug combinations for evaluation in drug-resistant MM and reveal potential mechanisms of combined drug sensitivity.
# Described herein is the primary MIPE qHTS used to cherrypick compounds. Validated compounds were then further tested for potential synergistic activiy.
# [1] Peat TJ, Gaikwad SM, Dubois W, Gyabaah-Kessie N, Zhang S, Gorjifard S, Phyo Z, Andres M, Hughitt VK, Simpson RM, Miller MA, Girvin AT, Taylor A, Williams D, D'Antonio N, Zhang Y, Rajagopalan A, Flietner E, Wilson K, Zhang X, Shinn P, Klumpp-Thomas C, McKnight C, Itkin Z, Chen L, Kazandijian D, Zhang J, Michalowski AM, Simmons JK, Keats J, Thomas CJ, Mock BA. Drug combinations identified by high-throughput screening promote cell cycle transition and upregulate Smad pathways in myeloma. Cancer Lett. 2023 Aug 1;568:216284. doi: 10.1016/j.canlet.2023.216284. Epub 2023 Jun 24. PMID: 37356470; PMCID: PMC10408729.
# SEQUENCE No. (e.g., 1, 2, 3, etc.); […] (e.g., Cells, Incubation, Reagent, etc.); VALUE and DESCRIPTION.
# 1; Cells; 5 uL; white, solid bottom 1536-well Greiner assay plate.
# 2; Compounds; 23 nL; Kalypsis pin tool (Wako USA) equipped with a 1536-well pin head to transfer to the assay plates.
# 3; Incubation; 48 hours; 37C incubation.
# 4; Reagent;5uL; CellTiter Glo (Promega).
# 5; Detector; 425V; Luminescence; Viewlux PerkinElmer.
# NOTES (numbers refer to Sequence numbers above)
# 1. The cell-based screening methods employed in this study were like those previously published. Briefly, the corresponding myeloma cell lines were screened in 1,536-well plates with 500 cells, 5-uL per well for inhibition of cell viability (assessed by measuring ATP levels with CellTiterGlo).
# 2. NCATS MIPE 4.0 library of approved and investigational drugs were added using the Kalypsis pin tool. Wells treated with DMSO only for 100% viability and media only for 0% viability were used as controls.
# 3. The assay plates were covered and incubated for 48 hours in a 37C, 5% CO2 incubator with controlled humidity.
# 4. After 48 hours, CellTilter-GloTM luminescent substrate mix (Promega) reagent was added to the assay plate and plates we incubated for 5 min at room temperature.
# 5. Signal was measured as median relative luminescence units on a ViewLux (PerkinElmer) multiplate reader.
# [1] Heske CM, Davis MI, Baumgart JT, Wilson K, Gormally MV, Chen L, Zhang X, Ceribelli M, Duveau DY, Guha R, Ferrer M, Arnaldez FI, Ji J, Tran HL, Zhang Y, Mendoza A, Helman LJ, Thomas CJ. Matrix Screen Identifies Synergistic Combination of PARP Inhibitors and Nicotinamide Phosphoribosyltransferase (NAMPT) Inhibitors in Ewing Sarcoma. Clin Cancer Res. 2017 Dec 1;23(23):7301-7311. doi: 10.1158/1078-0432.CCR-17-1121. Epub 2017 Sep 12. PMID: 28899971; PMCID: PMC6636827.
# Potency is the fitted concentration of half-maximal effect.
row,SMILES,Potency
1,COC[C@@H](c1ccc(C(F)(F)F)cc1)N1CCN(C2(C)CCN(C(=O)c3c(C)ncnc3C)CC2)C[C@H]1C,6.62 µM (active)
2,CC[C@]1(O)C[C@@H]2CN(CCc3c([nH]c4ccccc34)[C@@](C(=O)OC)(c3cc4c(cc3OC)N(C=O)[C@@H]3C45CCN4CC=C[C@](CC)([C@H]45)[C@@H](OC(C)=O)[C@]3(O)C(=O)OC)C2)C1 (stereo not given in full),23.5 µM (active)
3,O=c1cc(-c2ccccc2)oc2cc(O)cc(O)c12,inactive
4,Cc1ccc(Nc2cc(-c3cccc(N4C(=O)c5ccccc5C4=O)c3)ncn2)cc1NS(C)(=O)=O,23.5 µM (active)
5,CC[C@@]1(O)C[C@H](O[C@H]2C[C@H](N(C)C)[C@H](O[C@H]3C[C@H](O)[C@H](O[C@H]4CCC(=O)[C@H](C)O4)[C@H](C)O3)[C@H](C)O2)c2c(cc3c(c2O)C(=O)c2c(O)cccc2C3=O)[C@@H]1C(=O)OC,0.418 µM (active)
6,CNC1CCC(N(Cc2cccc(-c3ccncc3)c2)C(=O)c2sc3c(F)ccc(F)c3c2Cl)CC1 (stereo not given),18.7 µM (active)
7,CC(C)n1cnc2c(NCCCCCCNC(=O)OC(C)(C)C)nc(NCCO)nc21,9.35 µM (active)
8,C=CCc1ccc(O)c(-c2ccc(O)c(CC=C)c2)c1,16.6 µM (active)
9,COc1ccc(-n2c(C)c([N+](=O)[O-])c3ccc(O)cc32)cc1,inactive
10,CC(=O)Nc1ccc([C@H](C)C(=O)Nc2ncc(C(C)C)s2)cc1,4.69 µM (active)
11,CC(=Cc1ccccc1)C=C1SC(=S)N(CC(=O)O)C1=O,inactive
12,Cc1nnc(C(C)C)n1C1C[C@H]2CC[C@@H](C1)N2CC[C@H](NC(=O)C1CCC(F)(F)CC1)c1ccccc1 (stereo not given in full),11.8 µM (active)
13,CC=CCC(C)C(O)C1C(=O)NC(CC)C(=O)N(C)CC(=O)N(C)C(CC(C)C)C(=O)NC(C(C)C)C(=O)N(C)C(CC(C)C)C(=O)NC(C)C(=O)NC(C)C(=O)N(C)C(CC(C)C)C(=O)N(C)C(CC(C)C)C(=O)N(C)C(C(C)C)C(=O)N1C (stereo not given),inactive
14,CS(=O)(=O)N(Cc1ccco1)CC(O)Cn1c2ccccc2c2ccccc21 (stereo not given),18.7 µM (active)
15,COC1CCC(N(C(=O)C2CCC(C)CC2)c2cc(C3=CCCCC3)sc2C(=O)O)CC1 (stereo not given),inactive
16,COc1ccc(-c2coc3cc(O)ccc3c2=O)cc1,inactive
17,Clc1ccc(C(c2ccc(Cl)cc2)n2cc[n+](CC(OCc3ccc(Cl)cc3Cl)c3ccc(Cl)cc3Cl)c2)cc1 (stereo not given),16.6 µM (active)
18,O=C1NC(=O)C(=Cc2ccc(-c3ccc(F)cc3)o2)S1,inactive
19,CCC(=O)NC[C@H](Cc1ccc(OCCc2nc(-c3ccccc3)oc2C)cc1)NC(C)=CC(=O)c1ccc(C(F)(F)F)cc1,inactive
20,c1ccc2c(Cc3c[nH]c4ccccc34)c[nH]c2c1,2.96 µM (active)

row,SMILES,Potency
1,CN(C[C@@H]1COCCO1)S(=O)(=O)Nc1ccc2ccc3ncc(-c4cnn(C)c4)cc3c(=O)c2c1,3.32 µM (active)
2,Cc1c(NC(=O)c2ccc(C(C)(C)C)cc2)cccc1-c1cn(C)c(=O)c(Nc2ccc(C(=O)N3CCOCC3)cc2)n1,23.5 µM (active)
3,Cc1[nH]c(C=C2C(=O)Nc3ccc(S(=O)(=O)Cc4c(Cl)cccc4Cl)cc32)c(C)c1C(=O)N1CCC[C@H]1CN1CCCC1,23.5 µM (active)
4,COc1cc2nc(-c3ccc(N4CCN(C)CC4)cc3)nc(NCCN3CCOCC3)c2cc1OC,0.0209 µM (active)
5,CC(C)(Cc1ccc2ccccc2c1)NC[C@@H](O)COc1cccc(Cl)c1C#N,inactive
6,C=C1C(=O)[C@@]23C(CC[C@@H]1[C@H]2O)[C@@]12CO[C@]3(O)[C@@H](O)[C@@H]1C(C)(C)CC[C@@H]2O (stereo not given in full),8.33 µM (active)
7,N#CC(=C(N)Sc1ccccc1N)C(C#N)=C(N)Sc1ccccc1N,5.26 µM (active)
8,O=C(NC1CCOCC1)c1ccc(-c2cc(-c3cn[nH]c3-c3ccccn3)ccn2)cc1,inactive
9,O=C1NC(=O)C(=Cc2ccc3c(c2)OC(F)(F)O3)S1,inactive
10,CCCCCN(C)CCC(O)(P(=O)(O)O)P(=O)(O)O,inactive
11,CC(=O)N(C)C1(c2ccccc2)CCN(CCC[C@]2(c3ccc(Cl)c(Cl)c3)CCCN(C(=O)c3ccccc3)C2)CC1,23.5 µM (active)
12,C[C@]12CC[C@@H]3c4ccc(O)cc4C[C@@H](CCCCCCCCCS(=O)CCCC(F)(F)C(F)(F)F)[C@H]3[C@H]1CC[C@H]2O (stereo not given in full),inactive
13,O=C(NCc1ccccc1)c1csc(Nc2ccncn2)n1,18.7 µM (active)
14,C[C@]12CC[C@@H]3c4ccc(O)cc4CC[C@H]3[C@H]1C[C@@H](O)[C@H]2O,18.7 µM (active)
15,CC(=O)OC1C(C)OC(Oc2c(-c3ccc(O)cc3)oc3cc(O)cc(O)c3c2=O)C(O)C1OC(C)=O (stereo not given),18.7 µM (active)
16,CO[C@H]1C[C@@H]2CC[C@@H](C)[C@@](O)(O2)C(=O)C(=O)N2CCCC[C@@H]2C(=O)O[C@H]([C@H](C)C[C@@H]2CC[C@H](OP(C)(C)=O)[C@H](OC)C2)CC(=O)[C@H](C)C=C(C)[C@@H](O)[C@@H](OC)C(=O)[C@H](C)C[C@H](C)C=CC=CC=C1C,inactive
17,CCCCCNC(=O)N1CCC(CN(Cc2ccc(Cl)cc2)Cc2ccc([N+](=O)[O-])s2)C1 (stereo not given),16.6 µM (active)
18,O=c1c(-c2ccc(O)cc2)coc2cc(O)ccc12,inactive
19,COc1ccc(Cc2ccc(NC(N)=O)cc2)cc1-c1cccc(Cl)c1,8.33 µM (active)
20,NC(=O)[C@@H](CCC(F)(F)F)N(Cc1ccc(-c2ncon2)cc1F)S(=O)(=O)c1ccc(Cl)cc1,10.5 µM (active)
